Among the data in PubChem BioAssay (EPA / NIEHS) are outcome and AC50 values, retold here.

SMILES strings stand for the structures. Inconclusive results are not listed. The source made the active and inactive calls. How the source made its calls, unless noted: active means hit-call score of the fitted dose curve at least 0.9, where 1 is the maximum; inactive means score below 0.9.

Read-out in assay [1]: solute carrier (SLCO1B1), SLCO1B1 (gene 10599)
In words: LTEA_HepaRG_SLCO1B1: Life Technologies and Expression Analysis (LTEA) Assay for solute carrier (SLCO1B1) using HepaRG (AID 2283530). Conditions: mRNA level, 48 h; actives raise or lower the signal. Put shortly:
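HepaRG, serum-free induction medium, 48 h dosing, 8-pt half-log from 100 uM, 0.5% DMSO vehicle, duplicates. Readout: SLCO1B1 mRNA, qRT-PCR, ACTB/GAPDH/POLR2A normalization; up or down fit vs DMSO.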

Read-out in assay [2]: sulfotransferase 2A1 (SULT2A1), SULT2A1 (gene 6822)
In words: LTEA_HepaRG_SULT2A1: Life Technologies and Expression Analysis (LTEA) Assay for sulfotransferase 2A1 (SULT2A1) using HepaRG (AID 2283531). Conditions: mRNA level, 48 h; actives raise or lower the signal. Put shortly: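 Transcript levels of SULT2A1, quantified by qRT-PCR and normalized to three housekeeping genes, serve as the readout. Human HepaRG cultures receive test chemicals for 48 h at up to 100 uM in half-log steps, with 0.5% DMSO vehicle.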

Read-out in assay [3]: Transforming Growth Factor (TGFA), TGFA (gene 7039)
Description: LTEA_HepaRG_TGFA: Life Technologies and Expression Analysis (LTEA) Assay for Transforming Growth Factor (TGFA) using HepaRG (AID 2283532). Conditions: mRNA level, 48 h; actives raise or lower the signal. Put shortly:
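Differentiated HepaRG cells exposed 48 hours in serum-free induction medium, 0.5% DMSO vehicle, 8-point half-log series from 100 uM, in duplicate. TGFA mRNA by TaqMan qRT-PCR, normalised to ACTB, GAPDH, POLR2A; bidirectional fit versus DMSO.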

Read-out in assay [4]: Transforming Growth Factor (TGFB1), TGFB1 (gene 7040)
In words: LTEA_HepaRG_TGFB1: Life Technologies and Expression Analysis (LTEA) Assay for Transforming Growth Factor (TGFB1) Transporter using HepaRG (AID 2283533). As to conditions: mRNA level, 48 h; actives raise or lower the signal. An outline of the steps: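 HepaRG, 48 h post-plating, switched to serum-free induction medium; chemicals 100 uM top, half-log, 8 pts, 0.5% DMSO, dup; 48 h exposure; RNA → Fluidigm TaqMan qRT-PCR; norm ACTB/GAPDH/POLR2A; bidirectional fit vs DMSO.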

Read-out in another assay: TIMP1, TIMP1 (gene 7076)
In words: LTEA_HepaRG_TIMP1: Life Technologies and Expression Analysis (LTEA) Assay for TIMP1 using HepaRG (AID 2283534). As to conditions: mRNA level, 48 h; actives raise or lower the signal. An outline of the steps: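 Readout is TIMP1 mRNA level measured by qRT-PCR and normalized to three housekeeping genes. Human HepaRG cells were treated for 48 h in duplicate at eight concentrations up to 100 uM (0.5% DMSO); gain or loss fitted against DMSO.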

Read-out in assay [5]: Tumor necrosis factor receptor 1 (TNFRSF1A), TNFRSF1A (gene 7132)
In words: LTEA_HepaRG_TNFRSF1A: Life Technologies and Expression Analysis (LTEA) Assay for Tumor necrosis factor receptor 1 (TNFRSF1A) using HepaRG (AID 2283535). Conditions: mRNA level, 48 h; actives raise or lower the signal. An outline of the steps:
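Read-out is TNFRSF1A transcript level by TaqMan qRT-PCR, normalized to three housekeeping genes, scored as gain or loss of signal versus 0.5% DMSO. Human HepaRG cells received test chemicals for 48 h at up to 100 uM (half-log series).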

Read-out in assay [6]: Cellular tumor antigen p53 (Homo sapiens) (UniProt P04637)
Description: LTEA_HepaRG_TP53: Life Technologies and Expression Analysis (LTEA) Assay for Tumor Protein P53 (TP53) using HepaRG (AID 2283537). Conditions: mRNA level, 48 h; actives raise or lower the signal. An outline of the steps: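 Gain or loss of TP53 mRNA signal is scored relative to 0.5% DMSO after 48 h chemical treatment of HepaRG liver cells, tested in duplicate at eight half-log concentrations up to 100 uM.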

Read-out in assay [7]: UDP glucuronosyltransferase (UGT1A1), UGT1A1 (gene 54658)
Description: LTEA_HepaRG_UGT1A1: Life Technologies and Expression Analysis (LTEA) Assay for UDP glucuronosyltransferase (UGT1A1) using HepaRG (AID 2283538). As to conditions: mRNA level, 48 h; actives raise or lower the signal. An outline of the steps: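 Differentiated human HepaRG cells in serum-free induction medium were exposed in duplicate for 48 h to eight half-log concentrations up to 100 uM in 0.5% DMSO. UGT1A1 mRNA was quantified by TaqMan qRT-PCR, normalized to ACTB, GAPDH and POLR2A, and fitted bidirectionally against DMSO.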

Read-out in assay [8]: UDP glucuronosyltransferase (UGT1A6), UGT1A6 (gene 54578)
In words: LTEA_HepaRG_UGT1A6: Life Technologies and Expression Analysis (LTEA) Assay for UDP glucuronosyltransferase (UGT1A6) using HepaRG (AID 2283539). Conditions: mRNA level, 48 h; actives raise or lower the signal. An outline of the steps: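 HepaRG, 48 h post-plating switch to serum-free induction medium; chemical 48 h, 100 uM top, half-log x8, duplicate, 0.5% DMSO. Phenobarbital 1mM induction control. UGT1A6 mRNA by TaqMan qRT-PCR; gain/loss fit vs DMSO.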

Read-out in assay [9]: X-box binding protein 1 (XBP1), XBP1 (gene 7494)
In words: LTEA_HepaRG_XBP1: Life Technologies and Expression Analysis (LTEA) Assay for X-box binding protein 1 (XBP1) using HepaRG (AID 2283540). Conditions: mRNA level, 48 h; actives raise or lower the signal. An outline of the steps: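 Transcript levels of XBP1, measured by qRT-PCR and normalised to three housekeeping genes, were fitted bidirectionally relative to 0.5% DMSO controls. Human HepaRG cells received eight-point half-log dilutions from 100 uM for 48 h.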

Assay [10] is described as follows: LTEA_HepaRG_LDH_cytotoxicity: Cytotoxicity Assessment in the Life Technologies and Expression Analysis (LTEA) Assay (AID 2283563; active means hit-call score of the fitted dose curve at least 0.9, where 1 is the maximum). Put shortly: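 Cells were thawed and plated for 48 h. Medium was then replaced with serum-free induction medium. Chemicals (8 half-log points, maximum 100 uM, 0.5% DMSO) were added in duplicate for 48 h, after which spent medium was assayed for LDH.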

Assay [11] is described as follows: ATG_XTT_Cytotoxicity: Cytotoxicity Assessment in the Attagene TRANS-FACTORIAL HepG2 Assay (AID 2283584; active means hit-call score of the fitted dose curve at least 0.9, where 1 is the maximum). An outline of the steps: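 Cells: human HepG2, transiently transfected with MRTU reporter constructs. Exposure 24 h. Readout: XTT, cell number. Baseline/neg ctrl DMSO; loss-of-signal scored.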
In assay [12] the target is Cellular tumor antigen p53 (Homo sapiens) (UniProt P04637). In words: TOX21_p53_BLA_p3_ratio: Tox21 HCT-116 p53 Agonism Beta-lactamase Assay, Ratio, Phase 3 (AID 2283596; active means hit-call score of the fitted dose curve at least 0.9, where 1 is the maximum). An outline of the steps:
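HCT116 p53-bla cells (4000/well) given compound in DMSO (217-fold dilution) after 5 h, incubated 16 h at 37C. CCF4-AM substrate 2 h at room temperature; 460/530 nm emission ratio, gain fitted against DMSO.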

For assay [13] the target is unchanged. In words: TOX21_p53_BLA_p5_ratio: Tox21 HCT-116 p53 Agonism Beta-lactamase Assay, Ratio, Phase 5 (AID 2283599; active means hit-call score of the fitted dose curve at least 0.9, where 1 is the maximum). Put shortly: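 HCT-116 p53-bla cells (4000/well) plated 5 h, dosed with compound (217-fold DMSO dilution) for 16 h at 37 C; CCF4-AM substrate 2 h at room temperature. Activity is the 460/530 nm emission ratio (405 nm excitation), fitted in gain-of-signal direction versus DMSO.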

Read-out in assay [14]: Thyroid Hormone Responsive (THRSP), THRSP (gene 7069)
Description: LTEA_HepaRG_THRSP: Life Technologies and Expression Analysis (LTEA) Assay for Thyroid Hormone Responsive (THRSP) using HepaRG (AID 2283536). As to conditions: mRNA level, 48 h; actives raise or lower the signal. An outline of the steps:
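Differentiated HepaRG cells treated 48 h in serum-free induction medium with 8 half-log concentrations up to 100 uM (0.5% DMSO), duplicates. THRSP mRNA by TaqMan qRT-PCR normalised to ACTB, GAPDH, POLR2A; bidirectional fit versus DMSO.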

Assay [15] is described as follows: TOX21_p53_BLA_p2_viability: Viability Assessment in the Tox21 HCT-116 p53 Agonism Beta-lactamase Assay, Phase 2 (AID 2283591; active means hit-call score of the fitted dose curve at least 0.9, where 1 is the maximum;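 further: compound exposure lasted 16 h at 37 °C; actives lower the ATP signal meaning cytotoxicity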). An outline of the steps:
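HCT116 p53-bla cells, 4000/well, dosed after 5 h plating (217-fold dilution of DMSO stocks) and incubated 16 h at 37C. Viability taken as cellular ATP by CellTiter-Glo luminescence after 30 min RT; signal loss marks cytotoxicity.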

Assay [16] has as its target Cellular tumor antigen p53 (Homo sapiens) (UniProt P04637). In words: TOX21_p53_BLA_p2_ratio: Tox21 HCT-116 p53 Agonism Beta-lactamase Assay, Ratio, Phase 2 (AID 2283592; active means hit-call score of the fitted dose curve at least 0.9, where 1 is the maximum). Put shortly: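 HCT116 p53-bla; 4000 cells/well; 5 h pre-incubation; cpd in DMSO, 217-fold dilution; 16 h 37C/5% CO2; CCF4-AM 2 h RT; Ex 405, Em 460/530 ratio; DMSO = baseline; positive fitting direction.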

Assay [17] can be described thus: TOX21_p53_BLA_p3_viability: Viability Assessment in the Tox21 HCT-116 p53 Agonism Beta-lactamase Assay, Phase 3 (AID 2283593; active means hit-call score of the fitted dose curve at least 0.9, where 1 is the maximum;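 further: cells exposed to compound for 16 h before reading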). An outline of the steps: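 HCT116 cells, 4000/well, dosed 5 h after plating by pin transfer (217-fold dilution from DMSO stock) and incubated 16 h at 37C, 5% CO2. Viability read as ATP luminescence with CellTiter-Glo after 30 min at room temperature.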

Assay [18] can be described thus: TOX21_p53_BLA_p4_viability: Viability Assessment in the Tox21 HCT-116 p53 Agonism Beta-lactamase Assay, Phase 4 (AID 2283597; active means hit-call score of the fitted dose curve at least 0.9, where 1 is the maximum;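 further: hits lower the luminescence signal meaning cytotoxicity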). An outline of the steps: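 Cells plated, 5 h pre-incubation; DMSO compounds pinned (217-fold dilution); 16 h, 37C/5% CO2; CCF4-AM 2 h RT; CellTiter-Glo 30 min RT; luminescence read.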
A short description of assay [19]: TOX21_p53_BLA_p5_viability: Viability Assessment in the Tox21 HCT-116 p53 Agonism Beta-lactamase Assay, Phase 5 (AID 2283600; active means hit-call score of the fitted dose curve at least 0.9, where 1 is the maximum). Put shortly:
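4000 cells/well; 5 h pre-incubation; DMSO compounds pin-transferred, 217-fold dilution; 16 h, 37C/5% CO2; CCF4-AM 2 h RT; CellTiter-Glo 30 min RT; luminescence.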

Sequence of Cellular tumor antigen p53 (Homo sapiens) (P04637 whole entry, looked up): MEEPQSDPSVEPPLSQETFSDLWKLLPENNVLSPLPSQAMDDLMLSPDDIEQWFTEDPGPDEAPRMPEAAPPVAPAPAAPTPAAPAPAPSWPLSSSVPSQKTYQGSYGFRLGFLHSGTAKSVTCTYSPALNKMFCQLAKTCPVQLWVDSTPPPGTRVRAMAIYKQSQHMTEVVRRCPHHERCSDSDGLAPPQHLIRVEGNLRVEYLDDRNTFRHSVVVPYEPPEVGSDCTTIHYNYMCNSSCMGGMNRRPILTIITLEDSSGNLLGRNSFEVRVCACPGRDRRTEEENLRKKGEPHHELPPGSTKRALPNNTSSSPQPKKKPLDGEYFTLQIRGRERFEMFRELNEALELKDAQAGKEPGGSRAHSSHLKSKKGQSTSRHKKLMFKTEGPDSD

As for `C=CCCCCCCCCCCCC`, the outcome was “inactive” in assay [1]; “inactive” in assay [2]; “inactive” in [3]; “inactive” in assay [4]; “inactive” with TIMP1, TIMP1 (gene 7076); “inactive” in assay [5]. Besides, the outcome in assay [6], in assay [7], in [8], in assay [9], in assay [10] and in assay [11] was inactive. The outcome in assay [12] and in assay [13] was inactive.

As a reminder, the AC50 is the concentration giving half of the maximal activity seen. Regarding `NC(=Nc1ccccc1)Nc1ccccc1`, the outcome in assay [1] was “inactive”; in assay [2], “inactive”; in [3], “inactive”; in assay [4], “inactive”; in the assay with TIMP1, TIMP1 (gene 7076), “inactive”; in [5], “inactive”. Besides, the molecule was called inactive in assay [6], in assay [7], in assay [8], in [15], in assay [16] and in assay [17]. In addition, the result in assay [18], in assay [13] and in [19] was inactive. Moreover, in assay [14], the AC50 is 12.8 µM (active).

Take `C#CC(O)C(CC)CCCC` (configuration not stated): the outcome is “inactive” in assay [1]; “inactive” in assay [2]; “inactive” in [3]; “inactive” in assay [4]; “inactive” with TIMP1, TIMP1 (gene 7076); “inactive” in [5]. Besides, the molecule was called inactive in assay [14], in assay [7], in assay [8], in assay [9] and in [10].

On to `CC(=O)OCC(COC(C)=O)OC(C)=O`, for which the outcome in assay [1] is “inactive”; in [2], “inactive”; in assay [3], “inactive”; in assay [4], “inactive”; with TIMP1, TIMP1 (gene 7076), “inactive”; in assay [5], “inactive”. The outcome in assay [14], in [7], in assay [8], in assay [10] and in assay [11] was inactive.
